# Assay outcomes deposited in PubChem BioAssay by National Center for Advancing Translational Sciences (NCATS).
# The list is not random: actives were taken first. Their share in the collection is about 7.3%.
# AmpC inh detg = blocks E. coli AmpC beta-lactamase in detergent assay; P00811; AmpC hydrolysis of nitrocefin, absorbance 480 nm, 0.01% Triton; Potency, µM (highest dose often 114 µM), without a hit: at the top dose activity change, negative = inhibition, actives largely listed as inhibitors; 370,000 tested, 0.041% active;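 further: potency means the concentration at half of the fitted maximal effect; 0% = no-compound wells and -100% = no-enzyme wells; nearly all actives have a fitted effect of over 25% in size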
# Target sequence (P00811 whole entry, looked up): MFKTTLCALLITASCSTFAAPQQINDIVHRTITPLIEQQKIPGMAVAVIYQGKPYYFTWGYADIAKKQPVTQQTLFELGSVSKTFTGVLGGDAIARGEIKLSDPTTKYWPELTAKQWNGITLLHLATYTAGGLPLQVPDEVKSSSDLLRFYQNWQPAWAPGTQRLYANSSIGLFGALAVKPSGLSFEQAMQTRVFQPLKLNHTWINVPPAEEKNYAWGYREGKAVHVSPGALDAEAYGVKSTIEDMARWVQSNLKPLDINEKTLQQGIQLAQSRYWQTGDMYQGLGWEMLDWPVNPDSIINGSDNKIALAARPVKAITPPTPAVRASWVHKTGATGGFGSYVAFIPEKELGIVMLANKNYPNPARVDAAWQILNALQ
#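 AmpC (5.3 nM in the dispensed reagent) in 20 mM phosphate pH 7.0 with 0.01% (detergent screen) or 0.0001% Triton X-100 was preincubated with compounds for 15 min at room temperature. Nitrocefin was then added from an 800 uM solution, and hydrolysis was followed at 480 nm.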
# AmpC inh no detg = inhibitors of E. coli AmpC beta-lactamase without detergent; Potency, µM (top dose mostly 57.1 µM), for inactives: top-dose activity change, negative = inhibition, hits mostly inhibitors; AID 485341; 330,000 tested, 0.52% active; P00811; AmpC nitrocefin hydrolysis, absorbance 480 nm, 0.0001% Triton;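 further: potency means the concentration at half of the fitted maximal effect; plate controls were no compound for no effect and no enzyme for full effect; nearly all actives have a fitted effect of over 20% in size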
#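 20 mM phosphate pH 7.0 + 0.01% (detergent screen) or 0.0001% Triton X-100; 5.3 nM AmpC reagent; cpd preinc 15 min RT; nitrocefin (800 uM stock) to start; A480 q20 s × 4 min; Activity was normalised to no-enzyme and no-compound control wells.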
# HCMV antiviral = inhibitors of human cytomegalovirus. activity change, negative = inhibition, % at 57.5 µM. AID 1259415. 410,000 tested, 4.5% active. HFF cells, HCMV-luciferase reporter, 72 h; active compounds read low; in the data active means activity change below about -60%; inconclusive means no clear call, values can overlap the other calls; inactive means above about -39%
#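 Luciferase read-out from HCMV-luciferase-infected HFFs (MOI 1 PFU/cell) 72 h post infection at 37C; compounds added after 16 h cell attachment; activity normalized between buffer-only basal and Salinomycin (10uM) inhibitor controls.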
# FMDV antiviral = antivirals against foot and mouth disease virus; FMDV antiviral cell-based qHTS; Potency, µM (doses to about 57.9 µM), without a hit: top-dose activity change, negative = inhibition, actives largely listed as inhibitors; 410,000 tested, 1.2% active; AID 1159524; calls by dose curve; tested in HEK293T cells; further: read-out not given here; potency means the concentration at half of the fitted maximal effect; nearly all actives have a fitted effect of over 45% in size
# HCV inhibitor = inhibitors of hepatitis C virus infection. Huh7.5.1 HCVcc-Cre infection, luciferase reporter, 44 h. Potency, µM (series often up to 41.8 µM), for inactives: top-dose activity change, negative = inhibition, hits mostly inhibitors. 340,000 tested, 3.4% active. AID 651820; further: potency means the concentration at half of the fitted maximal effect
#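 Cells (1,000/well) were plated 4 h before compound, then infected with HCVcc-Cre virus (~0.5 moi). After 44 h further culture, infection was read as luciferase luminescence following a 15 min substrate incubation at room temperature.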
# The depositor's hits bear a star; ? = inconclusive; · = not tested or not shown; + = active, no number; [ ] = another dose, or the depositor's remark. Unless noted, the call rests on the fitted dose curve; in most records, active means well fitted curve in the direction sought with a large enough effect; inconclusive means small, poorly fitted or top-dose-only effect, or another doubt; inactive means no such curve, though single readings can be large; an effect the other way counts as inactive or inconclusive. Unless noted, on the % scale 0 is the no-effect control and ±100 the full control effect.
SMILES,AmpC inh detg,AmpC inh no detg,HCMV antiviral,FMDV antiviral,HCV inhibitor
Cn1nnnc1SCCNCc1cc(Br)ccc1OCc1ccccc1Cl,1%,·,-69*,?,·
CN1CCN(c2ncncc2-c2ccccc2Cl)CC1,·,·,·,-13%,·
O=C(O)c1cc(S(=O)(=O)N2CC=C(c3ccccc3)CC2)ccc1O,?,-26%,·,·,·
CN1CCN(C(=O)CCCN2C(=O)/C(=C/c3cccc(Br)c3)SC2=S)CC1,-8%,128%,-84*,-7%,6.3µM*
O=C(NCCc1ccccc1)C(=O)NCC(c1ccco1)S(=O)(=O)c1cccs1 (stereo unspecified),2%,·,11,-18%,·
Cc1nn2c(NCC(C)C)c3c(nc2c1-c1ccccc1)CCC3,-5%,-19%,·,-9%,6.3µM*
COc1ccc(-c2csc3ncnc(N4CCN(c5ccccc5OC)CC4)c23)cc1,-12%,88%,-17,?,11µM*
CCCc1sc(N/N=C/c2ccccn2)nc1-c1ccc(Br)cc1,0%,-33%,-98*,-1%,3.2µM*
CCCCCCCCOC(=O)c1c(CSC(=N)N)n(C)c2cc(Br)c(OC(C)=O)cc12,0%,42%,-92*,?,11µM*
Cc1ccc(/C=C2\SC(=S)N(c3c(C)n(C)n(-c4ccccc4)c3=O)C2=O)cc1,-11%,59%,-24,·,-3%
c1ccc(CCc2ccccc2-c2nc(-c3ccccn3)no2)cc1,?,16%,-9,-6%,?
Cc1ccc(-c2cc(N)n(-c3ccccc3)n2)cc1,?,8%,77,52%,-9%
O=C(c1cccc(S(=O)(=O)N2CCc3ccccc32)c1)N1CCN(CCO)CC1,·,-5%,-14,14%,-11%
Cc1cnc(C(=O)NC2CC(C)(C)Cc3c2cnn3-c2ccccc2)cn1 (stereo unspecified),1%,-16%,-17,-15%,13%
CC(=O)NC(c1cc(F)c2cccnc2c1O)C1CC1 (stereo unspecified),-7%,2%,27,?,·
Cc1noc(C)c1S(=O)(=O)N1CCCC(C(=O)Nc2ccc(Cl)cn2)C1 (stereo unspecified),-4%,-23%,-29,32µM*,?
Cc1ccc2[nH]c(C(F)(F)F)cc(=O)c2c1,3%,-28%,-73*,-19%,9%
c1csc(-n2nc3ccccc3n2)c1,?,-16%,-66*,10%,-28%
COc1cc(OC)cc(C(=O)NC(=S)Nc2cc3oc4ccccc4c3cc2OC)c1,?,-16%,-30,-17%,1.8µM*
Cc1ccc(-c2nnc(Nc3ccc(C(=O)N(C)C)cc3)c3ccccc23)cc1S(=O)(=O)NC(C)(C)CO,2%,122%,-16,47%,-21%
CCOC(=O)C(Cc1ccc(OC)c([N+](=O)[O-])c1)NC(=O)CCC(=O)Nc1ccc(OC)cc1 (stereo unspecified),?,51%,-105*,14%,2%
Cc1nonc1CN(C)C(=O)C1CC12CCN(C(=O)/C=C/c1cccc(Cl)c1)CC2 (stereo unspecified),·,·,·,-15%,·
Cc1cc(C)cc(NC(=O)c2cnn(-c3ccccc3)c2C2CCNCC2)c1,-3%,-5%,-86*,-12%,-1%
Cn1c(Oc2ccc(F)cc2)nc2c1c(=O)n(Cc1ccccc1Cl)c(=O)n2C,21%,·,-10,18µM*,·
Cc1ccc(Cc2c(-c3ccco3)nc3c(C)cc(Br)cn23)cc1,·,·,-102*,-29%,·
O=C(NCc1nnc(SCc2ccc(F)cc2)n1-c1ccccc1)C12CC3CC(CC(C3)C1)C2,-2%,80%,46,40µM*,-27%
Cc1ccccc1-n1ncc2c(SCC(=O)NC3CCCC3)ncnc21,4%,-5%,-72*,?,4µM*
CCOc1cc(C=NNC(=O)c2cccc(S(=O)(=O)N3CCCC3)c2)ccc1O,·,-33%,0,?,-17%
C/C=C/c1ccc(OCC(O)CNCCc2ccc(OC)cc2)c(OC)c1 (stereo unspecified),-10%,42%,?,-27%,?
